# Assay results: PubChem BioAssay (NCATS)
# Records with an inconclusive call do not appear. A call without a number means that no potency is given here. Activity calls are given as the source filed them. Calls follow the shape of the dose curve; as a rule, active = well fitted inhibition curve with a large enough effect; inconclusive = small, poorly fitted or top-dose-only effect; inactive = flat fitted curve, though single readings scatter.
# Molecular target: Ubiquitin carboxyl-terminal hydrolase 1 (Homo sapiens) (UniProt O94782)
# Experiment: Inhibitors of USP1/UAF1: Pilot qHTS (AID 504865); also: nearly all actives have a fitted effect of over 35% in size
# Settings: purified USP1/UAF1, Ub-rhodamine cleavage fluorescence; series mostly up to 114 µM
# In short: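 1nM USP1/UAF1 + cpd, 15 min RT; start w/ Ub-Rho 150nM final; kinetic FL 480/540 nm, 6 reads q60 s. Buffer 50mM HEPES pH 7.8, 0.5mM EDTA, 1mM TCEP, 0.01% Tween-20, 0.1 mg/ml BSA.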
# Potency is read from the fitted curve at half-maximal effect.
# Chain of Ubiquitin carboxyl-terminal hydrolase 1 (Homo sapiens) (O94782 whole entry, looked up): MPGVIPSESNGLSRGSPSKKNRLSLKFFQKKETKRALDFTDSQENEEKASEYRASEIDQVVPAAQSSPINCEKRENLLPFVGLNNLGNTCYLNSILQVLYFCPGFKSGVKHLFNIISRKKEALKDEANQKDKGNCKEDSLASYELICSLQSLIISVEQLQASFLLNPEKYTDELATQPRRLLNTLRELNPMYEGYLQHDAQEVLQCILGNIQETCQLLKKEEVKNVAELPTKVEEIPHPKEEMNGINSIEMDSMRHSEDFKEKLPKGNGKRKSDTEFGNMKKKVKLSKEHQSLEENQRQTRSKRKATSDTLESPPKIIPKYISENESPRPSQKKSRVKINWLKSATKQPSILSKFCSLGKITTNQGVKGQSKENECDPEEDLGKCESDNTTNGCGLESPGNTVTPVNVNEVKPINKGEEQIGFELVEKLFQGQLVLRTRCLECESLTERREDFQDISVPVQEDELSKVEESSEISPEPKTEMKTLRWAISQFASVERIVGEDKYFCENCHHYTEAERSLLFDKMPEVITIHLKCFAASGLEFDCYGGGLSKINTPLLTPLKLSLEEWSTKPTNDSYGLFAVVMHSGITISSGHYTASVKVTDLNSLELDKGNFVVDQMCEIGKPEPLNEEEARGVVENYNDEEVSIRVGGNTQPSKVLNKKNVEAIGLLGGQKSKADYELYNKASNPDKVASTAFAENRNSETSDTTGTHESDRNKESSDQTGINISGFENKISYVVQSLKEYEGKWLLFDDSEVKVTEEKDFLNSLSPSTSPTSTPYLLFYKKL
row,SMILES,Potency
1,O=C1c2ccccc2C(=O)C1c1ccccc1,inactive
2,Cc1cc(O)c(C(C)C)cc1Cl,inactive
3,CCCC(=O)Nc1ccc(OCC(O)CNC(C)C)c(C(C)=O)c1 (configuration not stated),inactive
4,Cc1cccn2c(=O)c(-c3nnn[nH]3)cnc12,inactive
5,CCCCCCCCCCCCCCCC[N+](C)(C)CC,17.8 µM (active)
6,C[C@]12CCC(=O)C=C1CC[C@H]1[C@@H]3CC[C@](O)(C(=O)CO)[C@@]3(C)C[C@H](O)[C@@]12F,inactive
7,Nc1ccc(C(=O)Nc2ccccc2N)cc1,inactive
8,C[C@@H](CN(C)C)CN1c2ccccc2Sc2ccccc21,inactive
9,COc1cccc(CCc2ccccc2OCC(CN(C)C)OC(=O)CCC(=O)O)c1 (configuration not stated),inactive
10,NC(CS)C(=O)O (configuration not stated),inactive
11,CN1CCN(CCCN2c3ccccc3Sc3ccc(S(=O)(=O)N(C)C)cc32)CC1,inactive
12,CCCCc1nc(Cl)c(CO)n1Cc1ccc(-c2ccccc2-c2nn[nH]n2)cc1,inactive
13,CN1C(CCl)Nc2cc(Cl)c(S(N)(=O)=O)cc2S1(=O)=O (configuration not stated),inactive
14,CN1CCC[C@@H]1c1cccnc1,inactive
15,CCCCOc1cc(C(=O)NCCN(CC)CC)c2ccccc2n1,inactive
16,COc1ccc(OC)c(C(O)CNC(=O)CN)c1 (configuration not stated),inactive

row,SMILES,Potency
1,Cc1ccc(O)c2ncccc12,inactive
2,CCN(CC)CCOC(=O)C(c1ccccc1)C1CCCCC1 (configuration not stated),inactive
3,CCOc1ccc2nc3cc(N)ccc3c(N)c2c1,50.1 µM (active)
4,NC(=O)C(=O)N/N=C/c1ccc([N+](=O)[O-])o1,inactive
5,Cc1c(C)n(CCN(C)C)c2ccc(C(=O)OCCN(C)C)cc12,inactive
6,CCN(CC)CCNC(=O)COc1ccc(Cl)cc1,inactive
7,Cc1ccc(C(=O)C(C)CN2CCCCC2)cc1 (configuration not stated),inactive
8,O=c1c(-c2ccccc2)c1-c1ccccc1,inactive
9,Cc1ncc(CSSCc2cnc(C)c(O)c2CO)c(CO)c1O,inactive
10,COc1cc(OC)cc(OC)c1,inactive
11,CCCCOc1ccc(C(=O)CCN2CCCCC2)cc1,inactive
12,O=C(COc1ccc(Cl)cc1)N1CCN(Cc2ccc3c(c2)OCO3)CC1,inactive
13,CCOC(=O)OC(C)OC1=C(C(=O)Nc2ccccn2)N(C)S(=O)(=O)c2ccccc21 (configuration not stated),inactive
14,CCOC(=O)COc1ccc2c(C)c(CCN(CC)CC)c(=O)oc2c1Cl,inactive
15,O=C(Nc1ccc(Cl)c(Cl)c1)C1CC1,inactive
16,Oc1cc(O)c2c(c1)O[C@H](c1ccc(O)c(O)c1)[C@H](O)C2,inactive
